# Results: PubChem BioAssay (EPA / NIEHS)
# Inconclusive results are not listed. Activity calls are given as the source filed them. Rule for the calls, unless noted: active = hit-call score of the fitted dose curve at least 0.9, where 1 is the maximum; inactive = score below 0.9.
# Legend:
# [1] = target: Paired box protein Pax-6 (Homo sapiens) (UniProt P26367); experiment: ATG_Pax6_CIS: Attagene CIS-FACTORIAL HepG2 Assay for human Paired Box 6 (PAX6) (AID 2282956); details: HepG2 CIS-FACTORIAL PAX6 reporter transcription, RNA readout; actives raise or lower the signal
# Sequence of Paired box protein Pax-6 (Homo sapiens) (P26367 whole entry, looked up): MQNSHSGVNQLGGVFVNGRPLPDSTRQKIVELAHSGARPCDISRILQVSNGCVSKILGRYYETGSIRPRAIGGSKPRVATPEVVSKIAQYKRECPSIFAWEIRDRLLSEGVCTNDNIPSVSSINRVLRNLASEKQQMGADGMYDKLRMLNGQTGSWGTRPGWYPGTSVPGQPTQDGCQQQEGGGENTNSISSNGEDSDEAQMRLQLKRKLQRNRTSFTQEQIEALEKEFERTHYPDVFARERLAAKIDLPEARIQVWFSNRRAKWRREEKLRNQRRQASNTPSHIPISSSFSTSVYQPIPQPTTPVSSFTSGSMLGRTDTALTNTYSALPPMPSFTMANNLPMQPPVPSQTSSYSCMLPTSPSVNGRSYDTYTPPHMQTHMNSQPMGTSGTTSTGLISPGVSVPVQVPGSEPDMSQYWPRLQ
# Outline: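 After twenty-four hours of chemical exposure, transfected HepG2 cells are harvested for RNA. Cis-promoter reporter transcripts are amplified, fluorescently labelled and sized by capillary electrophoresis, with gain and loss of signal scored against DMSO.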
# [2] = ATG_PXRE_CIS: Attagene CIS-FACTORIAL HepG2 Assay for human Pregnane X Receptor Element (PXRE) (AID 2282957); details: HepG2 Attagene CIS-FACTORIAL PXRE reporter, mRNA; actives raise or lower the signal
# Outline: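 HepG2 cells transiently transfected with cis-regulated multiple reporter transcription units; endogenous factor activity measured as reporter mRNA 24 h after dosing. RT-PCR, fluorescent primer extension, HpaI digestion, capillary electrophoresis; bidirectional fit versus DMSO baseline.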
# [3] = ATG_PPRE_CIS: Attagene CIS-FACTORIAL HepG2 Assay for human Peroxisome Proliferator-activated Response Element (PPRE) (AID 2282958); details: HepG2 PPRE cis-element reporter, Attagene transcription factor profiling; actives raise or lower the signal
# Outline: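 HepG2, transient MRTU transfection (cis promoter elements, endogenous TFs). 24 h dosing. RNA → oligo(dT) RT → PCR → 6-FAM primer extension → HpaI digest → CE. Bidirectional fit vs DMSO.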
# [4] = ATG_RORE_CIS: Attagene CIS-FACTORIAL HepG2 Assay for human RAR-related Orphan Receptor Element (RORE) (AID 2282959); details: HepG2 Attagene cis-factorial RORE reporter, mRNA; actives raise or lower the signal
# Outline: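 Transient MRTU transfection of human HepG2 liver cells (FuGene 6); 24 h compound exposure; TriZol RNA, oligo(dT) RT, PCR, FAM labeling, HpaI cut, CE fragment analysis. DMSO = negative control/baseline.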
# [5] = ATG_Sox_CIS: Attagene CIS-FACTORIAL HepG2 Assay for human SRY-box transcription factor (SOX) (AID 2282960); details: HepG2 Attagene cis-factorial SOX reporter, mRNA; actives raise or lower the signal
# Outline: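 Endogenous factor activity in human liver HepG2 cells carrying transfected cis-regulated reporter units. RNA taken 24 h post-dose, reverse-transcribed, PCR-amplified and sized by capillary electrophoresis. Gain or loss of signal fitted relative to DMSO.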
# [6] = target: Transcription factor Sp1 (Homo sapiens) (UniProt P08047); experiment: ATG_Sp1_CIS: Attagene CIS-FACTORIAL HepG2 Assay for human Specificity Protein 1 (Sp1) (AID 2282961); details: HepG2 Sp1 cis-reporter transcription, actives raise or lower the signal
# Sequence of Transcription factor Sp1 (Homo sapiens) (P08047 whole entry, looked up): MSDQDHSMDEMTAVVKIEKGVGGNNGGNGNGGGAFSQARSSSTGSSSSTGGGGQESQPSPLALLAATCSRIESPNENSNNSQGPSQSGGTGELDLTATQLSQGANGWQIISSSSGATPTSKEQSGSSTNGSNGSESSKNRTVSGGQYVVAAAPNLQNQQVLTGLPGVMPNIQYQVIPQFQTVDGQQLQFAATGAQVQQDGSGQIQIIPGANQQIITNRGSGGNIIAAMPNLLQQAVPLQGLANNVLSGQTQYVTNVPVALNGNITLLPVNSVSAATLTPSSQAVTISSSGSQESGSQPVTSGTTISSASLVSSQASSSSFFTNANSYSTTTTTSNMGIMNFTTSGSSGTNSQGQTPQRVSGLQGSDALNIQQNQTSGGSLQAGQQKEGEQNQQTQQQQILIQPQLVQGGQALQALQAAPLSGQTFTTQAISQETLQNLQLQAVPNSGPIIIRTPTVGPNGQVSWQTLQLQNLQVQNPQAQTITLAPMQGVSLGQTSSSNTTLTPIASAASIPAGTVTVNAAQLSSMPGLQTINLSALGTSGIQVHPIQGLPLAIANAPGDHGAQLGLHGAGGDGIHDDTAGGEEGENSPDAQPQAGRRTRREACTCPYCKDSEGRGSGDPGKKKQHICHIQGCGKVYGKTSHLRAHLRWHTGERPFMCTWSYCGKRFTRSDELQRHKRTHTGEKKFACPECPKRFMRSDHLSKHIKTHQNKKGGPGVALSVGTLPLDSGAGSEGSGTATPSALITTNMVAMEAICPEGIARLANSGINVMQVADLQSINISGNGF
# Outline: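 Transient MRTU-transfected HepG2, 24 h compound exposure. Total RNA → oligo(dT) RT → PCR of reporter → 6-FAM primer extension → HpaI digest → CE. Endpoint fitted both directions vs DMSO.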
# [7] = ATG_SREBP_CIS: Attagene CIS-FACTORIAL HepG2 Assay for human Sterol Regulatory Element Binding (SREBP) (AID 2282962); details: HepG2 Attagene cis-factorial SREBP reporter, mRNA; actives raise or lower the signal
# Outline: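 Twenty-four hours after chemical dosing of transfected HepG2 cultures, reporter RNA was converted to cDNA, amplified, end-labelled with 6-FAM and resolved by capillary electrophoresis. Responses were fitted relative to DMSO.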
# [8] = target: Signal transducer and activator of transcription 3 (Homo sapiens) (UniProt P40763); experiment: ATG_STAT3_CIS: Attagene CIS-FACTORIAL HepG2 Assay for human Signal Transducer and Activator of Transcription 3 (STAT3) (AID 2282963); details: HepG2, Attagene cis-factorial STAT3 reporter transcription; actives raise or lower the signal
# Sequence of Signal transducer and activator of transcription 3 (Homo sapiens) (P40763 whole entry, looked up): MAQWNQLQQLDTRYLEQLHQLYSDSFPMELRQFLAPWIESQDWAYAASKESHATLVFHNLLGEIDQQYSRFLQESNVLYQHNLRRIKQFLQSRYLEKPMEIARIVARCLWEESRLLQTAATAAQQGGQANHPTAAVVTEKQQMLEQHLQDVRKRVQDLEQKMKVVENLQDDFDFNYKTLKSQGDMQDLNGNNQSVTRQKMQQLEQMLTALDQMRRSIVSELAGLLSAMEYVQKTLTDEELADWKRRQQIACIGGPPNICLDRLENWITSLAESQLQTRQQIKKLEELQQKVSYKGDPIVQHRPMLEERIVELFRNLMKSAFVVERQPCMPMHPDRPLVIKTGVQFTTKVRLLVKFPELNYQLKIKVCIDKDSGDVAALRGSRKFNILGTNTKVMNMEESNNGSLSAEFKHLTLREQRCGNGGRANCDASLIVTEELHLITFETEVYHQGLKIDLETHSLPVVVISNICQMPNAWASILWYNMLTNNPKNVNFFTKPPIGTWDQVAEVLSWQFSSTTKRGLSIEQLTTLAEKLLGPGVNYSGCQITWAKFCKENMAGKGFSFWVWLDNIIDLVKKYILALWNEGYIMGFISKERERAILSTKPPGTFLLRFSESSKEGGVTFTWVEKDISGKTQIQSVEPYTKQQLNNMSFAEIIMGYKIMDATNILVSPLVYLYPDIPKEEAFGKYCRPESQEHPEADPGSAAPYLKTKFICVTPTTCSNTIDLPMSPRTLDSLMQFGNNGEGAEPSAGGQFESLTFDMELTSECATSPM
# Outline: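 HepG2 cells transiently transfected with multiple cis-element-driven reporter units report endogenous transcription factor activity. After 24 h compound exposure, reporter mRNA is measured by RT-PCR, 6-FAM labelling, HpaI digestion and capillary electrophoresis. Fitted bidirectionally versus DMSO.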
# [9] = ATG_TA_CIS: Attagene CIS-FACTORIAL HepG2 Assay for human TA Basal Promoter (AID 2282964); details: HepG2 Attagene CIS-factorial TA basal promoter reporter; actives raise or lower the signal
# Outline: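 Multiplexed mRNA reporter assay, HepG2, 24 h. Reporter cDNA amplified, 6-FAM primer-extended, HpaI-cut, CE-sized; DMSO = negative control and baseline.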
# [10] = ATG_TCF_b_cat_CIS: Attagene CIS-FACTORIAL HepG2 Assay for human T-Cell-Factor with beta-catenin (TCF/b-cat) (AID 2282965); details: HepG2 TCF/beta-catenin cis-reporter transcription, actives raise or lower the signal
# Outline: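 Cells of the HepG2 line carry transiently transfected reporter units whose promoters respond to endogenous factors. Twenty-four hours post-dosing, reporter mRNA induction is measured by fluorescent RT-PCR and capillary electrophoresis, with DMSO as baseline.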
# [11] = ATG_TAL_CIS: Attagene CIS-FACTORIAL HepG2 Assay for human TAL Basal Promoter (AID 2282966); details: HepG2 Attagene cis-factorial TAL promoter reporter; actives raise or lower the signal;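 note: background control endpoint measuring basal TAL promoter reporter mRNA not a specific factor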
# Outline: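 HepG2 cells were transiently transfected with promoter-driven multiplexed reporter units and dosed for 24 h. Reporter mRNA was measured by RT-PCR with capillary electrophoresis fluorescence; bidirectional fits used DMSO as baseline, serving as a background control.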
# [12] = ATG_TGFb_CIS: Attagene CIS-FACTORIAL HepG2 Assay for human Transforming Growth Factor (TGF) (AID 2282967); details: HepG2 Attagene CIS TGFb reporter, mRNA transcription; actives raise or lower the signal
# Outline: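 Transcript-level reporter readout: HepG2 transfectants, 24 h exposure, RNA to cDNA, reporter-specific PCR, fluorescent primer extension, capillary sizing against ROX standards. Gain- or loss-of-signal relative to DMSO.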
# [13] = target: Estrogen receptor (Homo sapiens) (UniProt P03372); experiment: ATG_ERa_TRANS: Attagene TRANS-FACTORIAL HepG2 Assay for human Estrogen Receptor alpha (ERa) (AID 2282970; active = hit-call score of the fitted dose curve at least 0.9, where 1 is the maximum); details: HepG2 Attagene TRANS ERa GAL4 reporter, mRNA
# Sequence of Estrogen receptor (Homo sapiens) (P03372 whole entry, looked up, the tested form may be a part): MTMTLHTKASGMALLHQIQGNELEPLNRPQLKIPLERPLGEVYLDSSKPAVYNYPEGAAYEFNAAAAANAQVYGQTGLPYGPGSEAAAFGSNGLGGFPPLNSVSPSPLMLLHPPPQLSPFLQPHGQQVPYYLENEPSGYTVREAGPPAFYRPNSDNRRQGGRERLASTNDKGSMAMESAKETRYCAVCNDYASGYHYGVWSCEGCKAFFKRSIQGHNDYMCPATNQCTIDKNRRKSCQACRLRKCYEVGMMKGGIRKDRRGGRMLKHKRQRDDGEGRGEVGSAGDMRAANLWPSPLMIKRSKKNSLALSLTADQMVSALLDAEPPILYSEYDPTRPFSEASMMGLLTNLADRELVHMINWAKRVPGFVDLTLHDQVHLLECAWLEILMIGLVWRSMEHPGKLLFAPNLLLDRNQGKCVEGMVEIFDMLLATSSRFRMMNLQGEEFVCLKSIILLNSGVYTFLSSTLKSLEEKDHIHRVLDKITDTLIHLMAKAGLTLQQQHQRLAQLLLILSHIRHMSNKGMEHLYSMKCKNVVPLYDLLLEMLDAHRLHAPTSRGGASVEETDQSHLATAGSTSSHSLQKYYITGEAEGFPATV
# Outline: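 HepG2 cells transiently transfected with multiplexed GAL4-UAS reporter units; ERa activity read via exogenous chimeric NR-Gal4 protein. After 24 hour compound exposure, reporter mRNA measured by RT-PCR with 6-FAM labelling and capillary electrophoresis; gain-of-signal fitted relative to DMSO.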
# [14] = target: X-box-binding protein 1 (Homo sapiens) (UniProt P17861); experiment: ATG_Xbp1_CIS: Attagene CIS-FACTORIAL HepG2 Assay for human X-box Binding Protein 1 (XBP1) (AID 2282972); details: HepG2 XBP1 cis-element reporter, Attagene multiplex; actives raise or lower the signal
# Sequence of X-box-binding protein 1 (Homo sapiens) (P17861 whole entry, looked up): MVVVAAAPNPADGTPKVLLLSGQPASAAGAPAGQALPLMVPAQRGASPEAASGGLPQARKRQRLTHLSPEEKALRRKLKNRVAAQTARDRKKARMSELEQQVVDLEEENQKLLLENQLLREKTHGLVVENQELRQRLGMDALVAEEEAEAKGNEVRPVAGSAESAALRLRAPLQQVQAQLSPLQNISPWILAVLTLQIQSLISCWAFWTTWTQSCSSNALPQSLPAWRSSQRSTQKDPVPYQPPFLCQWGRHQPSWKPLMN
# Outline: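 After a 24-hour chemical exposure of HepG2 cells carrying cis-regulated reporters, reporter mRNA levels are assessed. Quantification uses RT-PCR, 6-FAM labelling and capillary electrophoresis. Gain- or loss-of-signal is fitted against DMSO.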
# [15] = ATG_VDRE_CIS: Attagene CIS-FACTORIAL HepG2 Assay for human Vitamin D Receptor Element (VDRE) (AID 2282968); details: HepG2 VDRE cis-reporter transcription, actives raise or lower the signal
# Outline: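 Transiently transfected HepG2 cells carrying cis-regulated reporter transcription units were exposed for 24 h. Reporter mRNA was measured by RT-PCR with fluorescent labelling and capillary electrophoresis, and fitted in both directions against DMSO.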
# [16] = target: Steroid hormone receptor ERR1 (Homo sapiens) (UniProt P11474); experiment: ATG_ERRa_TRANS: Attagene TRANS-FACTORIAL HepG2 Assay for human Estrogen-Related Receptor alpha (ERRa) (AID 2282971; active = hit-call score of the fitted dose curve at least 0.9, where 1 is the maximum); details: HepG2 Attagene TRANS reporter, ERRa transactivation
# Sequence of Steroid hormone receptor ERR1 (Homo sapiens) (P11474 whole entry, looked up, the tested form may be a part): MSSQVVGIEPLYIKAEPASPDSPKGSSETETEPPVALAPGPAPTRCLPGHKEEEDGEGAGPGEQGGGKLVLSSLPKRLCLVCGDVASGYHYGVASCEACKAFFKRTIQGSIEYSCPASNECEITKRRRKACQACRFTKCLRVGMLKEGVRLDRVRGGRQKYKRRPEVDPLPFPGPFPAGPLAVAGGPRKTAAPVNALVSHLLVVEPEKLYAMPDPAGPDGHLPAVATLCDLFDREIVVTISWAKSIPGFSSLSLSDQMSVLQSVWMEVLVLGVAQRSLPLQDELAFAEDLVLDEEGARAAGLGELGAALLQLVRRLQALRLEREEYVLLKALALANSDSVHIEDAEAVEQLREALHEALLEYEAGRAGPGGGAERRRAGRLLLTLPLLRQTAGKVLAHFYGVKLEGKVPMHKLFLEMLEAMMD
# Outline: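 HepG2 cells transiently transfected with multiplexed GAL4-UAS reporter units reading chimeric ERRa-Gal4 activity; 24 h compound exposure. Reporter mRNA measured by RT-PCR, 6-FAM labelling, HpaI digest and capillary electrophoresis; gain of signal fitted versus DMSO baseline.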
# [17] = ATG_M_19_TRANS: Attagene TRANS-FACTORIAL HepG2 Assay for M19 Transcription Factor (Internal Marker) (AID 2282974; active = hit-call score of the fitted dose curve at least 0.9, where 1 is the maximum); details: HepG2 Attagene TRANS-FACTORIAL M19 internal marker reporter
# Outline: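 Fluorescence of 6-FAM-labelled reporter cDNA fragments, separated by capillary electrophoresis, served as the readout. These derived from HepG2 cells carrying transfected GAL4-UAS reporter units after 24 h dosing, with DMSO as negative control.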
# [18] = ATG_GAL4_TRANS: Attagene TRANS-FACTORIAL HepG2 Assay for GAL4 (Internal Marker) (AID 2282976; active = hit-call score of the fitted dose curve at least 0.9, where 1 is the maximum); details: HepG2 Attagene TRANS GAL4 internal marker reporter
# Outline: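 HepG2 cells transiently transfected with multiplexed GAL4-UAS reporter constructs were dosed for 24 h. Reporter mRNA was measured by RT-PCR, 6-FAM primer extension, HpaI digestion and capillary electrophoresis, and gain of signal was fitted relative to DMSO.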
# [19] = target: Glucocorticoid receptor (Homo sapiens) (UniProt P04150); experiment: ATG_GR_TRANS: Attagene TRANS-FACTORIAL HepG2 Assay for human Glucocorticoid Receptor (GR) (AID 2282978; active = hit-call score of the fitted dose curve at least 0.9, where 1 is the maximum;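 note: activators score as hits since higher reporter transcript over DMSO is fitted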); details: HepG2 Attagene TRANS GR reporter, mRNA transcription
# Sequence of Glucocorticoid receptor (Homo sapiens) (P04150 whole entry, looked up, the tested form may be a part): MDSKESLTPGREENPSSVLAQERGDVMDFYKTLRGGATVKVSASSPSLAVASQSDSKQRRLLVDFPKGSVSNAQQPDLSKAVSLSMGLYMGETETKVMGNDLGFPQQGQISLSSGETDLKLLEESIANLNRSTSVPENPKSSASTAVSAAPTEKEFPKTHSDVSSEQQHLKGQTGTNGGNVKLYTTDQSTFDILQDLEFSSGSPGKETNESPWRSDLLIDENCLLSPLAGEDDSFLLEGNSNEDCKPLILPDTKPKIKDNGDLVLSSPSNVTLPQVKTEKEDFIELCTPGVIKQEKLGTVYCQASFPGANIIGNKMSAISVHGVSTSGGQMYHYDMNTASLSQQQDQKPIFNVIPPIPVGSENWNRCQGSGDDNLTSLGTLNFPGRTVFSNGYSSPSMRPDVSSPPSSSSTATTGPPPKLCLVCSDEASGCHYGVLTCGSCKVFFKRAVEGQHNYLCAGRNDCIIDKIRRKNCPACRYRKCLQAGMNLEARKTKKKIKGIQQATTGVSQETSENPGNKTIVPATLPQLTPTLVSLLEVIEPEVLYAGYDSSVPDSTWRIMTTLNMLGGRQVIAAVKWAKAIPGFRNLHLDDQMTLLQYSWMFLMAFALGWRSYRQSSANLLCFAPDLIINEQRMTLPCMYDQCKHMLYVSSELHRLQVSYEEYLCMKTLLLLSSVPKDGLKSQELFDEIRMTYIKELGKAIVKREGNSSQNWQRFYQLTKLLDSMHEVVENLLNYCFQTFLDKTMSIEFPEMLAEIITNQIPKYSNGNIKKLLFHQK
# Outline: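 Fluorescent capillary-electrophoresis quantitation of reporter mRNA is the readout, taken 24 h after dosing human HepG2 cells carrying transiently transfected GAL4-UAS reporter units activated by chimeric NR-GAL4 fusions; activity scored as induction over DMSO.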
# [20] = target: Estrogen-related receptor gamma (Homo sapiens) (UniProt P62508); experiment: ATG_ERRg_TRANS: Attagene TRANS-FACTORIAL HepG2 Assay for human Estrogen-Related Receptor gamma (ERRg) (AID 2282977; active = hit-call score of the fitted dose curve at least 0.9, where 1 is the maximum;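 note: hits increase reporter signal over DMSO so potencies reflect activators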); details: HepG2 Attagene TRANS reporter, ERRg transactivation
# Sequence of Estrogen-related receptor gamma (Homo sapiens) (P62508 whole entry, looked up, the tested form may be a part): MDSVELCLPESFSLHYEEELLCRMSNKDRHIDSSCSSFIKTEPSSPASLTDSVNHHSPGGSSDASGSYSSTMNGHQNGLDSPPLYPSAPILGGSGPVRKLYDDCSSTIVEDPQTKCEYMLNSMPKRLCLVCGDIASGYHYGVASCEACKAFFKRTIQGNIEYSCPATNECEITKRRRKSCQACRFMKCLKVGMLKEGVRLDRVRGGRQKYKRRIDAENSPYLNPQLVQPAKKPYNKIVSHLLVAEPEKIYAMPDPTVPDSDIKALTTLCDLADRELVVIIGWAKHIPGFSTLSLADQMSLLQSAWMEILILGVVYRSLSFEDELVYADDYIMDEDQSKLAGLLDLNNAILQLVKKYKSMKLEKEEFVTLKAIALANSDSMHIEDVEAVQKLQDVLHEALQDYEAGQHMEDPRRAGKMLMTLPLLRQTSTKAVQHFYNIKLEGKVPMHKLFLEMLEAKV
# Outline: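 HepG2 cells transiently transfected with multiplexed GAL4-UAS reporter units driven by chimeric NR-Gal4 proteins; 24 h exposure. Reporter mRNA quantified by RT-PCR, fluorescent labelling, HpaI digestion and capillary electrophoresis; gain of signal vs DMSO.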
compound,measurement,setting,value
Nc1ccc2c(c1)C(=O)c1ccccc1C2=O,outcome,[1],inactive
same,AC50,[2],26.9 µM (active)
same,outcome,[3],inactive
same,outcome,[4],inactive
same,outcome,[5],inactive
same,outcome,[6],inactive
same,outcome,[7],inactive
same,outcome,[8],inactive
same,outcome,[9],inactive
same,outcome,[10],inactive
same,outcome,[11],inactive
same,outcome,[12],inactive
same,AC50,[13],13.6 µM (active)
same,outcome,[14],inactive
CCc1c(C(=O)NN2CCCCC2)nn(-c2ccc(Cl)cc2Cl)c1-c1ccc(Br)cc1,AC50,[1],1.75 µM (active)
same,AC50,[2],0.147 µM (active)
same,outcome,[3],inactive
same,outcome,[4],inactive
same,outcome,[5],inactive
same,outcome,[6],inactive
same,outcome,[8],inactive
same,outcome,[9],inactive
same,AC50,[10],3.53 µM (active)
same,outcome,[11],inactive
same,outcome,[12],inactive
same,AC50,[15],1.38 µM (active)
same,outcome,[13],inactive
same,outcome,[16],inactive
same,outcome,[14],inactive
same,outcome,[17],inactive
COc1ccc(C)cc1N,outcome,[1],inactive
same,outcome,[2],inactive
same,outcome,[3],inactive
same,outcome,[4],inactive
same,outcome,[5],inactive
same,outcome,[6],inactive
same,outcome,[7],inactive
same,outcome,[8],inactive
same,outcome,[9],inactive
same,outcome,[10],inactive
same,outcome,[11],inactive
same,outcome,[12],inactive
same,outcome,[15],inactive
same,outcome,[13],inactive
same,outcome,[14],inactive
same,outcome,[17],inactive
same,outcome,[18],inactive
same,outcome,[19],inactive
Nc1ccccc1N,AC50,[1],23 µM (active)
same,AC50,[2],82.4 µM (active)
same,AC50,[3],15.7 µM (active)
same,AC50,[4],28.5 µM (active)
same,outcome,[5],inactive
same,AC50,[6],25.9 µM (active)
same,outcome,[7],inactive
same,outcome,[8],inactive
same,AC50,[9],50.8 µM (active)
same,outcome,[10],inactive
same,outcome,[11],inactive
same,outcome,[12],inactive
same,AC50,[15],34.8 µM (active)
same,outcome,[13],inactive
same,AC50,[14],51.8 µM (active)
same,outcome,[19],inactive
Clc1cc(Cl)c(Cl)cc1Cl,outcome,[1],inactive
same,outcome,[2],inactive
same,outcome,[3],inactive
same,outcome,[4],inactive
same,outcome,[5],inactive
same,outcome,[6],inactive
same,outcome,[8],inactive
same,outcome,[9],inactive
same,outcome,[10],inactive
same,outcome,[11],inactive
same,outcome,[12],inactive
same,outcome,[14],inactive
same,outcome,[20],inactive
same,outcome,[19],inactive
Cc1ccc(C(C)C)c(O)c1,outcome,[1],inactive
same,AC50,[2],34.5 µM (active)
same,outcome,[3],inactive
same,outcome,[4],inactive
same,outcome,[5],inactive
same,outcome,[6],inactive
same,outcome,[8],inactive
same,outcome,[9],inactive
same,outcome,[10],inactive
same,outcome,[11],inactive
same,outcome,[12],inactive
same,outcome,[15],inactive
same,AC50,[13],46.1 µM (active)
same,outcome,[14],inactive
same,outcome,[18],inactive
same,outcome,[20],inactive
same,outcome,[19],inactive
CCCCCC(=O)O,outcome,[1],inactive
same,AC50,[2],53 µM (active)
same,outcome,[3],inactive
same,outcome,[4],inactive
same,outcome,[5],inactive
same,outcome,[6],inactive
same,outcome,[7],inactive
same,outcome,[8],inactive
same,outcome,[9],inactive
same,outcome,[10],inactive
same,outcome,[11],inactive
same,outcome,[12],inactive
same,outcome,[15],inactive
same,outcome,[13],inactive
same,outcome,[16],inactive
same,outcome,[14],inactive
same,outcome,[17],inactive
same,outcome,[20],inactive
